According to PubChem BioAssay (EPA / NIEHS):
Active and inactive are the calls of the source. How the source made its calls: active means hit-call score of the fitted dose curve at least 0.9, where 1 is the maximum; inactive means score below 0.9.

Columns and labels:
[1] = read-out: Urokinase-type plasminogen activator receptor (uPAR), PLAUR (gene 5329); assay: BSK_4H_uPAR: BioMAP Diversity Plus: 4H Assay for Urokinase-type plasminogen activator receptor (uPAR) Biomarker Activity (AID 2283030); conditions: primary human endothelial cells (HUVEC); actives raise or lower the signal
Summary of the method: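 uPAR level read by ELISA on HUVEC cultures (BioMAP 4H) 24 h post-dosing, analyzed for gain or loss relative to DMSO. Parallel SRB staining assessed overt cytotoxicity.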

[2] = read-out: Vascular endothelial growth factor receptor 2 (Homo sapiens) (UniProt P35968); assay: BSK_4H_VEGFRII: BioMAP Diversity Plus: 4H Assay for Vascular endothelial growth factor receptor 2 (VEGFR2) Biomarker Activity (AID 2283031); conditions: primary human endothelial cells (HUVEC); actives raise or lower the signal
Summary of the method: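 Measured by ELISA after 24 h of compound treatment: VEGFR2 on primary human umbilical vein endothelial cells, fitted in both directions relative to DMSO. Parallel cultures received SRB staining (560 nm) for overt cytotoxicity.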

[3] = read-out: Human Leukocyte Antigen - DR isotype (HLADR), HLA-DRA (gene 3122); assay: BSK_BE3C_HLADR: BioMAP Diversity Plus: BE3C Assay for Human Leukocyte Antigen - DR isotype (HLADR) Biomarker Activity (AID 2283032); conditions: primary human bronchial epithelial cells; actives raise or lower the signal
Summary of the method: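 Signal came from an ELISA for HLA-DR in human bronchial epithelial primary cells harvested 24 h after treatment; gain- and loss-of-signal fitting used DMSO controls as reference.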

[4] = read-out: Vascular cell adhesion molecule 1 (VCAM1), VCAM1 (gene 7412); assay: BSK_4H_VCAM1: BioMAP Diversity Plus: 4H Assay for Vascular cell adhesion molecule 1 (VCAM1) Biomarker Activity (AID 2283033); conditions: primary human endothelial cells (HUVEC); actives raise or lower the signal;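 on outcome: cell-surface VCAM-1 protein measured by ELISA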
Summary of the method: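 Endpoint derived from bidirectional fitting against DMSO controls of VCAM-1 ELISA signal in umbilical vein endothelial cells sampled at 24 h following treatment.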

[5] = read-out: Interferon-gamma inducible Protein 10 (IP10), CXCL10 (gene 3627); assay: BSK_BE3C_IP10: BioMAP Diversity Plus: BE3C Assay for Interferon-gamma inducible Protein 10 (IP10) Biomarker Activity (AID 2283034); conditions: primary human bronchial epithelial cells; actives raise or lower the signal
Summary of the method: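 Using primary human bronchial epithelial cultures, the assay captures IP-10 by ELISA one day (24 h) after exposure. Parallel SRB staining of total protein flags overt cytotoxicity. Fits run bidirectionally relative to DMSO.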

[6] = read-out: Monokine induced gamma interferon (MIG), CXCL9 (gene 4283); assay: BSK_BE3C_MIG: BioMAP Diversity Plus: BE3C Assay for Monokine induced gamma interferon (MIG) Biomarker Activity (AID 2283035); conditions: primary human bronchial epithelial cells; actives raise or lower the signal;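 further: MIG protein measured by ELISA in BE3C cultures after 24 h of dosing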
Summary of the method: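 MIG level was determined by ELISA after 24 h chemical treatment of primary human bronchial epithelial cells. Values were fitted bidirectionally with DMSO as the negative control and activity baseline.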

[7] = read-out: Transforming growth factor beta 1 (TGFb1), TGFB1 (gene 7040); assay: BSK_BE3C_TGFb1: BioMAP Diversity Plus: BE3C Assay for Transforming growth factor beta 1 (TGFb1) Biomarker Activity (AID 2283036;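 on outcome: TGF-b1 protein level measured by ELISA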); conditions: primary human bronchial epithelial cells; actives raise or lower the signal
Summary of the method: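 In this human primary bronchial epithelial system, an ELISA quantified TGF-b1 one day after dosing. Endpoint changes in either direction were fitted relative to DMSO.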

[8] = read-out: Plasminogen activator inhibitor-1 (PAI1), SERPINE1 (gene 5054); assay: BSK_BE3C_PAI1: BioMAP Diversity Plus: BE3C Assay for Plasminogen activator inhibitor-1 (PAI1) Biomarker Activity (AID 2283037); conditions: primary human bronchial epithelial cells; actives raise or lower the signal
Summary of the method: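 PAI-1 biomarker levels in treated human bronchial epithelial cells are determined by ELISA at 24 h. Both increases and decreases relative to DMSO are fitted.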

[9] = read-out: urokinase plasminogen activator (uPA), PLAU (gene 5328); assay: BSK_BE3C_uPA: BioMAP Diversity Plus: BE3C Assay for urokinase plasminogen activator (uPA) Biomarker Activity (AID 2283038); conditions: primary human bronchial epithelial cells; actives raise or lower the signal;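 further: uPA protein level quantified by ELISA in cell cultures; uPA read one day after compound addition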
Summary of the method: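 ELISA for uPA on human primary bronchial epithelial cultures 24 h post-treatment, gain or loss against DMSO. Parallel SRB staining (0.1% after 10% TCA fixation, 560 nm) assessed overt cytotoxicity.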

[10] = read-out: Urokinase-type plasminogen activator receptor (uPAR), PLAUR (gene 5329); assay: BSK_BE3C_uPAR: BioMAP Diversity Plus: BE3C Assay for Urokinase-type plasminogen activator receptor (uPAR) Biomarker Activity (AID 2283039); conditions: primary human bronchial epithelial cells; actives raise or lower the signal;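 on outcome: uPAR protein level measured by ELISA on the cells; cells exposed to compound for one day before measurement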
Summary of the method: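 A uPAR ELISA serves as the readout, taken 24 h after treating primary human bronchial epithelial cells. Responses in either direction are fitted against DMSO, which defines baseline activity.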

[11] = read-out: Interleukin-6 (IL6), IL6 (gene 3569); assay: BSK_CASM3C_IL6: BioMAP Diversity Plus: CASM3C Assay for Interleukin-6 (IL6) Biomarker Activity for (AID 2283040); conditions: primary human coronary artery smooth muscle cells; actives raise or lower the signal
[12] = read-out: Tissue plasminogen activator (tPA), PLAT (gene 5327); assay: BSK_BE3C_tPA: BioMAP Diversity Plus: BE3C Assay for Tissue plasminogen activator (tPA) Biomarker Activity (AID 2283041); conditions: primary human bronchial epithelial cells; actives raise or lower the signal;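 further: tPA level quantified by ELISA one day after compound addition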
Summary of the method: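 Bidirectional curve fitting relative to DMSO defined activity, with tPA detected by ELISA in chemically treated human bronchial epithelial primary cells at 24 hours.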

[13] = read-out: Interleukin-8 (IL8), CXCL8 (gene 3576); assay: BSK_CASM3C_IL8: BioMAP Diversity Plus: CASM3C Assay for Interleukin-8 (IL8) Biomarker Activity (AID 2283042); conditions: primary human coronary artery smooth muscle cells; actives raise or lower the signal;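 further: IL-8 protein level quantified by ELISA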
[14] = read-out: Human Leukocyte Antigen - DR isotype (HLADR), HLA-DRA (gene 3122); assay: BSK_CASM3C_HLADR: BioMAP Diversity Plus: CASM3C Assay for Human Leukocyte Antigen - DR isotype (HLADR) Biomarker Activity (AID 2283043); conditions: primary human coronary artery smooth muscle cells; actives raise or lower the signal;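 further: cell-surface HLA-DR protein level quantified by ELISA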
[15] = read-out: Macrophage colony-stimulating factor (MCSF), CSF1 (gene 1435); assay: BSK_CASM3C_MCSF: BioMAP Diversity Plus: CASM3C Assay for Macrophage colony-stimulating factor (MCSF) Biomarker Activity (AID 2283044); conditions: primary human coronary artery smooth muscle cells; actives raise or lower the signal;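 further: M-CSF protein amount quantified by ELISA after 24 h exposure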
[16] = read-out: Low-density lipoprotein receptor (LDLR), LDLR (gene 3949); assay: BSK_CASM3C_LDLR: BioMAP Diversity Plus: CASM3C Assay for Low-density lipoprotein receptor (LDLR) Biomarker Activity (AID 2283045); conditions: primary human coronary artery smooth muscle cells; actives raise or lower the signal;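 further: LDLR protein level on the cell surface quantified by ELISA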
[17] = read-out: Monocyte Chemoattractant Protein-1 (MCP1), CCL2 (gene 6347); assay: BSK_CASM3C_MCP1: BioMAP Diversity Plus: CASM3C Assay for Monocyte Chemoattractant Protein-1 (MCP1) Biomarker Activity (AID 2283046); conditions: primary human coronary artery smooth muscle cells; actives raise or lower the signal;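 further: MCP-1 level quantified by ELISA 24 h after dosing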
[18] = BSK_CASM3C_Proliferation: Cell Proliferation Assessment in the BioMAP Diversity Plus: CASM3C Assay (AID 2283047); conditions: primary human coronary artery smooth muscle cells;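 further: sulforhodamine B total protein stain as relative cell number at 560 nm; sub-confluent cells exposed 48 h before staining; fitted both ways against DMSO so gain or loss of cell number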
[19] = read-out: Monokine induced gamma interferon (MIG), CXCL9 (gene 4283); assay: BSK_CASM3C_MIG: BioMAP Diversity Plus: CASM3C Assay for Monokine induced gamma interferon (MIG) Biomarker Activity (AID 2283048); conditions: primary human coronary artery smooth muscle cells; actives raise or lower the signal;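 further: MIG protein level measured by ELISA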
[20] = read-out: serum amyloid A (SAA), SAA1 (gene 6288); assay: BSK_CASM3C_SAA: BioMAP Diversity Plus: CASM3C Assay for serum amyloid A (SAA) Biomarker Activity (AID 2283049); conditions: primary human coronary artery smooth muscle cells; actives raise or lower the signal;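 further: SAA protein level quantified by ELISA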

CC(Oc1cccc(Cl)c1)C(=O)O (stereo unspecified)
outcome [1]: inactive
outcome [2]: inactive
outcome [3]: inactive
outcome [4]: inactive
outcome [5]: inactive
outcome [6]: inactive
outcome [7]: inactive
outcome [8]: inactive
outcome [9]: inactive
outcome [10]: inactive
outcome [11]: inactive
outcome [12]: inactive
outcome [13]: inactive
outcome [14]: inactive
outcome [15]: inactive
outcome [16]: inactive
outcome [17]: inactive
outcome [18]: inactive
outcome [19]: inactive
outcome [20]: inactive

CCOC(=O)COc1cc(-c2nn(C)c(OC(F)F)c2Cl)c(F)cc1Cl
outcome [1]: inactive
outcome [2]: inactive
outcome [3]: inactive
outcome [4]: inactive
outcome [5]: inactive
outcome [6]: inactive
outcome [7]: inactive
outcome [8]: inactive
outcome [9]: inactive
outcome [10]: inactive
outcome [11]: inactive
outcome [12]: inactive
outcome [13]: inactive
outcome [14]: inactive
outcome [15]: inactive
outcome [16]: inactive
outcome [17]: inactive
outcome [18]: inactive
outcome [19]: inactive
outcome [20]: inactive

CCCCN(CC)c1c([N+](=O)[O-])cc(C(F)(F)F)cc1[N+](=O)[O-]
outcome [1]: inactive
outcome [2]: inactive
outcome [3]: inactive
AC50 [4]: 20 µM (active)
AC50 [5]: 29.9 µM (active)
outcome [6]: inactive
outcome [7]: inactive
outcome [8]: inactive
outcome [9]: inactive
outcome [11]: inactive
outcome [12]: inactive
outcome [13]: inactive
outcome [14]: inactive
outcome [15]: inactive
outcome [16]: inactive
outcome [17]: inactive
outcome [18]: inactive
outcome [19]: inactive
outcome [20]: inactive

CCOP(=O)(SC(C)CC)N1CCSC1=O (stereo unspecified)
outcome [1]: inactive
outcome [2]: inactive
outcome [3]: inactive
outcome [4]: inactive
outcome [5]: inactive
outcome [6]: inactive
outcome [7]: inactive
outcome [8]: inactive
outcome [9]: inactive
outcome [10]: inactive
outcome [11]: inactive
outcome [12]: inactive
outcome [13]: inactive
outcome [14]: inactive
outcome [15]: inactive
outcome [16]: inactive
outcome [17]: inactive
outcome [18]: inactive
outcome [19]: inactive
outcome [20]: inactive

CON=C(C(=O)OC)c1ccccc1CON=C(C)c1cccc(C(F)(F)F)c1
outcome [1]: inactive
outcome [2]: inactive
outcome [3]: inactive
outcome [4]: inactive
AC50 [5]: 20 µM (active)
outcome [6]: inactive
outcome [7]: inactive
AC50 [8]: 8.79 µM (active)
outcome [9]: inactive
AC50 [10]: 5.37 µM (active)
AC50 [11]: 1.92 µM (active)
outcome [12]: inactive
outcome [13]: inactive
outcome [14]: inactive
outcome [15]: inactive
outcome [16]: inactive
AC50 [17]: 2.68 µM (active)
AC50 [18]: 8.75 µM (active)
outcome [19]: inactive
outcome [20]: inactive

CCC(=O)Nc1ccc(Cl)c(Cl)c1
outcome [1]: inactive
outcome [2]: inactive
outcome [3]: inactive
outcome [4]: inactive
AC50 [5]: 27.2 µM (active)
outcome [6]: inactive
AC50 [7]: 3.97 µM (active)
outcome [8]: inactive
outcome [9]: inactive
outcome [11]: inactive
outcome [12]: inactive
outcome [13]: inactive
outcome [14]: inactive
outcome [15]: inactive
outcome [16]: inactive
outcome [17]: inactive
outcome [18]: inactive
outcome [19]: inactive

O=c1ccc(=O)[nH][nH]1
outcome [1]: inactive
outcome [2]: inactive
outcome [3]: inactive
outcome [4]: inactive
outcome [5]: inactive
outcome [6]: inactive
outcome [7]: inactive
outcome [8]: inactive
outcome [9]: inactive
outcome [11]: inactive
outcome [12]: inactive
outcome [13]: inactive
outcome [14]: inactive
outcome [15]: inactive
outcome [16]: inactive
outcome [17]: inactive
outcome [18]: inactive
outcome [19]: inactive
outcome [20]: inactive
